Source: PubChem BioAssay (EPA / NIEHS)
Calls of active or inactive are those of the source. How the source made its calls: active means hit-call score of the fitted dose curve at least 0.9, where 1 is the maximum; inactive means score below 0.9.

Each molecule was assayed against Aryl hydrocarbon receptor (Homo sapiens) (UniProt P35869) (assay: ATG_Ahr_CIS: Attagene CIS-FACTORIAL HepG2 Assay for human Aryl Hydrocarbon Receptor (Ahr) (AID 2282930)). Details: HepG2 AhR cis-factorial reporter transcription; actives raise or lower the signal.
Chain of Aryl hydrocarbon receptor (Homo sapiens) (P35869 whole entry, looked up): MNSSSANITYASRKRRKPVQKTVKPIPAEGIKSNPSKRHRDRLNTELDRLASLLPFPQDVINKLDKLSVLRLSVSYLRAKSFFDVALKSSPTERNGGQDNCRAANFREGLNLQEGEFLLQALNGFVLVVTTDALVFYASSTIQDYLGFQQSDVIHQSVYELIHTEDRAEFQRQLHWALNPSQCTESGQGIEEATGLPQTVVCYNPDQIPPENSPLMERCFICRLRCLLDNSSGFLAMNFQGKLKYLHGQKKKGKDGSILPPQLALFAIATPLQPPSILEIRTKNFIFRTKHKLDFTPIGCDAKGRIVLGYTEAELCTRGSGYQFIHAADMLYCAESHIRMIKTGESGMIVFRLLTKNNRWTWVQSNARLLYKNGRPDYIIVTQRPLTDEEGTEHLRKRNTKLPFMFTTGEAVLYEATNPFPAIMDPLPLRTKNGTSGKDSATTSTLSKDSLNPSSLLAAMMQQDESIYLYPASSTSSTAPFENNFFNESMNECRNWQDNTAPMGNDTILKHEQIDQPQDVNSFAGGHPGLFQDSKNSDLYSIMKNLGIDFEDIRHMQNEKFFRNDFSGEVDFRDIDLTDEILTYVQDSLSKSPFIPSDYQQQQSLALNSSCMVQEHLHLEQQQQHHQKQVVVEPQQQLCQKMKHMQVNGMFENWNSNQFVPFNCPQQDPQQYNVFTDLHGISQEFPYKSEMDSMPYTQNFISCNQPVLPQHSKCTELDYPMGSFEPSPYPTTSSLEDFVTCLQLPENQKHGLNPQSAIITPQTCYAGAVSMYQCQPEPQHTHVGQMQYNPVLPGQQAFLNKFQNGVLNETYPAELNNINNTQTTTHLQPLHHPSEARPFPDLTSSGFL
Protocol: ATG_CIS is a cell-based, multiplexed-readout assay that uses HepG2, a human liver cell line, with measurements taken at 24 hours after chemical dosing in a 24-well plate.ATG_Ahr_CIS is one of 52 assay component(s) measured or calculated from the ATG_CIS assay. It is designed to make measurements of mRNA induction, a form of inducible reporter, as detected with fluorescence intensity signals by Reverse transcription polymerase chain reaction (RT-PCR) and Capillary electrophoresis technology.Data from the assay component ATG_Ahr_CIS was analyzed into 1 assay endpoint. This assay endpoint, ATG_Ahr_CIS, was analyzed with bidirectional fitting relative to DMSO as the negative control and baseline of activity. Using a type of inducible reporter, measures of mRNA for gain or loss-of-signal activity can be used to understand the reporter gene at the transcription factor-level as they relate to the gene AHR. Furthermore, this assay endpoint can be referred to as a primary readout, because this assay has produced multiple assay endpoints where this one serves a reporter gene function. To generalize the intended target to other relatable targets, this assay endpoint is annotated to the dna binding intended target family, where the subfamily is basic helix-loop-helix protein.
Human liver HepG2 cells are transiently transfected with multiple reporter transcription units (MRTUs) in 6-well plates using FuGene 6 reagent (Roche; 3 ml FuGene/1 mg DNA). The MRTU constructs are regulated by a cis-regulating element (promoter). […] A major difference between the CIS and TRANS system is that in CIS activities of endogenous TFs are measured, whereas the TRANS assay evaluates changes in activities of exogenous, chimeric NR-Gal4 proteins. […] At the end of 24 hour incubation, total RNA was isolated using TriZol reagent (Invitrogen). The isolated RNA is then reverse-transcribed using oligo(dT) primer and Mo-MLV reverse transcriptase (Invitrogen) with DNAse I (Ambion) treatment for 30 min. The one-tenth of the produced cDNA was amplified by PCR using Taq DNA polymerase (Invitrogen) and two reporter sequence-specific primers. The PCR products were fluorescently labeled by primer extension with 6-arboxyfluorescein (6-FAM) 5'-labeled reporter sequence-specific primer (2 min at 95 C, 20 s at 68 C and 10 min at 72 C) and these products were digested with 5U of HpaI (New England Biolabs) for 2h at 37 C. […] The raw capillary electrophoresis data was processed using Attagraph software (Attagene).

Row | Compound | outcome | AC50
1 | C=C(C)C(=O)OCCOc1ccccc1 | inactive | –
2 | Cc1ccc(N/N=c2\c(=O)cc/c(=N/Nc3ccc(S(=O)(=O)O)cc3)c2=O)c(C)c1 | – | 9.18 µM (active)
3 | [Cl][Bi]([Cl])([c]1ccccc1)([c]1ccccc1)[c]1ccccc1 | inactive | –
4 | CC(C)c1ccc2c(c1)CC[C@H]1[C@](C)(CN)CCC[C@]21C | inactive | –
5 | CC(C)(Oc1ccc(C2CC2(Cl)Cl)cc1)C(=O)O (stereo not given) | inactive | –
6 | O=C1c2cccc(O)c2C(=O)c2c(O)cc(CO)cc21 | inactive | –
7 | O=C(O)CCCCCCCCCC(=O)O | inactive | –
8 | CC(=O)Oc1ccc(C(C)=O)cc1 | inactive | –
9 | CC(C)(C)C(=O)C=Cc1ccc(Cl)cc1 | inactive | –
10 | CC(=O)CC(N)=O | inactive | –
11 | CN(C)c1ccc(C(=N)c2ccc(N(C)C)cc2)cc1 | – | 0.334 µM (active)
12 | C[C@]12C=CC(=O)C=C1CC[C@@H]1[C@@H]2[C@@H](O)C[C@@]2(C)[C@H]1CC[C@]2(O)C(=O)CO | inactive | –
13 | CC(C)c1ccc(C#N)cc1 | inactive | –
14 | CCC(C)OC(=O)c1ccc(O)cc1 (stereo not given) | inactive | –
15 | CCCCCCOC(=O)C(C)CC (stereo not given) | inactive | –
16 | O=C(OCC1CCC2OC2C1)C1CCC2OC2C1 (stereo not given) | inactive | –
17 | C=CC(=O)OCCC(=O)O | inactive | –
18 | CC(=O)Nc1nnc(S(N)(=O)=O)s1 | inactive | –
19 | O=C1CCCCCN1SSN1CCCCCC1=O | inactive | –
20 | C=CC(C)(CCC=C(C)C)OC(=O)CC(C)C (stereo not given) | inactive | –

Row | Compound | outcome | AC50
21 | Cc1ccccc1C | inactive | –
22 | C=C[Si](C)(C)O[Si](C)(C)C=C | – | 100 µM (active)
23 | Cc1ccc(C(C)(C)C)cc1 | inactive | –
24 | CCCCC/C=C\C/C=C\CCCCCCCC(=O)OC | inactive | –
25 | O=C(c1ccccc1)C1CCC1 | inactive | –
26 | COCc1c(C(C)C)nc(C(C)C)c(/C=C/[C@@H](O)C[C@@H](O)CC(=O)O)c1-c1ccc(F)cc1 | inactive | –
27 | Nc1ccc2cc3ccccc3cc2c1 | inactive | –
28 | CN1C(=O)N(C)C(O)C1O (stereo not given) | inactive | –
29 | Nc1cccc(C(F)(F)F)c1 | inactive | –
30 | CCN(CC#N)c1cccc(C)c1 | inactive | –
31 | CC1(C)O[C@@H]2C[C@H]3[C@@H]4C[C@H](F)C5=CC(=O)CC[C@]5(C)[C@H]4[C@@H](O)C[C@]3(C)[C@]2(C(=O)CO)O1 | inactive | –
32 | O=C(O)c1ccccc1Nc1cccc(C(F)(F)F)c1 | inactive | –
33 | C[Si](C)O[Si](C)(C)O[Si](C)(C)O[Si](C)C | inactive | –
34 | C=C(C)C(=O)OCC(C)C | inactive | –
35 | CCOC(=O)Cc1cccc2ccccc12 | inactive | –
36 | COC(=O)c1sccc1S(N)(=O)=O | inactive | –
37 | CC(=O)OCC(=O)[C@@]12N=C(C)O[C@@H]1C[C@H]1[C@@H]3CCC4=CC(=O)C=C[C@]4(C)[C@H]3[C@@H](O)C[C@@]12C | inactive | –
38 | CC1=CC[C@H](C(C)C)C=C1 | inactive | –
39 | c1cc(N(CC2CO2)CC2CO2)ccc1OCC1CO1 (stereo not given) | inactive | –
40 | CC(C)c1ccc(C=O)cc1 | inactive | –
